Out of some 330,000 compounds screened, about 670 (0.2%) were called active.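 The calls were made as follows: active = activity change below a set negative limit, meaning inhibition stronger than a set level (cut at about -70% in these data); inconclusive = activity change between two set negative limits; inactive = the rest.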 What follows is part of a selection rich in actives, with near analogues and random picks from the rest.
molecular target: Thyrotropin receptor (Homo sapiens) (UniProt P16473); experiment: Antagonists of the Thyroid Stimulating Hormone Receptor: HTS campaign; details: TSHR-expressing cells, TSH-stimulated cAMP HTRF, 2 h; at 11.5 µM; hits give low values
Outline: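 TSHR-expressing cells were treated with compounds, then stimulated with TSH at EC80 (4nM final) for 2 hours at 37 deg C. Cellular cAMP was measured by HTRF competition between lysate cAMP and cAMP-d2 for a cryptate-labelled anti-cAMP antibody.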
% is scaled to controls: 0 for no effect and ±100 for the full control effect.

Sequence of Thyrotropin receptor (Homo sapiens) (P16473 whole entry, looked up): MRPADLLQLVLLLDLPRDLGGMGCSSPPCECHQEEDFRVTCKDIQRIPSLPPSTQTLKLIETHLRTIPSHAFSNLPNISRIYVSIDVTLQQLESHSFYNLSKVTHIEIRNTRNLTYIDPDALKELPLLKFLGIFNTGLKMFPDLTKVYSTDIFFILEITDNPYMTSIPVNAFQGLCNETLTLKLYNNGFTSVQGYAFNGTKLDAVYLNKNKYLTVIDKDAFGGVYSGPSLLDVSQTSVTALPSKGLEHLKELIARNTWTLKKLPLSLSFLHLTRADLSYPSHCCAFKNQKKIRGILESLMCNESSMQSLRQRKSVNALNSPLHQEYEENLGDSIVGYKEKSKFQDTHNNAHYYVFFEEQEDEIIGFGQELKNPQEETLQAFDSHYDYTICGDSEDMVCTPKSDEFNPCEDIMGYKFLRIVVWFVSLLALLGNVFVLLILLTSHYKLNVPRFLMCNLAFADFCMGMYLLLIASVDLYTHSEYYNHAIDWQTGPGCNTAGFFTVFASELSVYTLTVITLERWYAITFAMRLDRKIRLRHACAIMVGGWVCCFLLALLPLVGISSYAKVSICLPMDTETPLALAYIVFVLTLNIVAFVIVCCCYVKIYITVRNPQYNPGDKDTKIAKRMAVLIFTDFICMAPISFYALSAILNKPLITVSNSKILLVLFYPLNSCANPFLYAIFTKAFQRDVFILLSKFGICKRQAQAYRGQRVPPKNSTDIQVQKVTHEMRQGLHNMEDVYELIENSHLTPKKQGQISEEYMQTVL

Activity change, negative = inhibition, inactive:
C/C(=N\NC(=O)c1cc(-c2ccc(O)cc2)nc2ccccc12)c1cccnc1 0.505%, O=C(O)CCn1cc(/C=C/C(=O)c2ccc(Cl)cc2)c(-c2cccc(Br)c2)n1 -11.6%, CSc1ccccc1N1CCN(CCCCCC(=O)NC2CCCc3ccccc32)CC1 (configuration not stated) -13.5%, Cc1ccc(S(=O)(=O)c2c[nH]c3ccc(Cl)cc3c2=O)cc1 -9.54%, COc1cccc(NC(=O)CC(c2ccc(OC(C)C)cc2)c2ccccc2OC)c1 (configuration not stated) -14.4%, CCc1nn(CC(=O)N2CCN(c3cc(C)ccc3C)CC2)c(=O)c2cc3occc3n12 12.8%, CCOCCCNC(=O)C(NC(=O)c1ccccc1O)c1ccccc1 (configuration not stated) 1.46%, CC(NC(=O)COC(=O)CCC(=O)c1ccc(Cl)cc1)c1ccccc1 (configuration not stated) -10.7%, CNC(=S)N1CCC(NC(=O)C(Cc2ccc(F)cc2)NC(C)=O)CC1 (configuration not stated) -6.46%, Cc1ccc(S(=O)(=O)NCCCn2ccnc2)cc1C(=O)NC(C)C -0.615%, COCCCn1c(Cc2csc(Nc3cccc(Cl)c3)n2)nnc1SCC(=O)OC1CCCCC1 -4.53%, COc1cc(OC)cc(C(=O)NNC(=O)CNC(=O)c2ccc(Br)o2)c1 -4.32%, O=C(CCCN1C(=O)CCC1=O)Nc1ccc(Cl)c(C(F)(F)F)c1 1.2%, NC(=O)COC(=O)c1cc(S(=O)(=O)N2CCN(c3ccccc3)CC2)ccc1Cl -4.47%, CC/C(=N/Nc1ccccc1)c1cnnc(SC)n1 -5.85%, COc1ccc(S(=O)(=O)N2CCN(C)CC2)c(C)c1 -0.476%, CCCn1c(=O)c2[nH]c(-c3ccc(OCC(=O)NCCN)cc3)nc2n(CCC)c1=O 26.4%, CN(C)c1ccc(CNC(=O)CN2C(=O)COc3ccc(S(=O)(=O)N4CCCC4)cc32)cc1 -5.17%, O=C(Cc1c(F)cccc1Cl)Nc1ncc([N+](=O)[O-])s1 -13.2%, CCOC(=O)c1ccccc1NS(=O)(=O)c1c(C)nc2sccn2c1=O 3.11%, COc1ccc(CC(=O)N/N=C/c2cc([N+](=O)[O-])cc(Br)c2O)cc1 1.63%, COc1cc(OC)c(S(=O)(=O)Nc2ccccc2C(=O)O)cc1S(=O)(=O)Nc1ccccc1C(=O)O -2.52%, Cn1nccc1C(=O)NC1CCCc2c1cnn2-c1ccc(F)cc1F (configuration not stated) -37.7%, CC(=O)/C(C)=N/O 17.4%, CCn1nc(C(=O)NNC(=O)C2CSC3(C)CCC(=O)N23)c2ccccc2c1=O (configuration not stated) 6.6%, COCCn1c(Cc2cccn2C)nnc1SCC(=O)Nc1nccs1 4.54%, CCOc1ccc(N(CC(=O)NC2CCCCCC2)S(=O)(=O)c2c(C)[nH]c(=O)[nH]c2=O)cc1 -10.6%, O=C(CN1C(=O)CSC1=O)N1CCCC(Nc2ccc(F)cc2)C1 (configuration not stated) -1.23%, Cc1ccc(N(CCC(=O)O)S(=O)(=O)c2cccc(C(F)(F)F)c2)cc1 22.4%, Cc1cccc(NC(=O)c2ccc(S(=O)(=O)N(C)c3ccccc3)cc2)n1 -19.5%, COc1ccc(NC(=O)CSc2nnc(Cc3ccccc3)c(=O)n2N)cc1 7.33%, COc1cccc(CCNC(=O)COc2cccc3c2OC(C)(C)C3)c1 -10.3%, CSc1ccc(CNC(=O)c2ccc(NC(=O)C3=CSCCO3)cc2)cc1 17.8%, O=C(CNC(=O)c1cc(=O)[nH]c2ccccc12)Nc1ccc(F)c(F)c1 1.67%, O=C(Nc1ccc(-c2cscn2)cc1)C1CCCN(Cc2ccc(CO)o2)C1 (configuration not stated) 14.3%, CCN(/N=C/c1ccc(N(C)C)cc1)c1nc2ccccc2[nH]1 -6.71%, NC1CCN(O)C1=O (configuration not stated) 5.61%, CCc1nonc1NC(=O)c1oc2ccc(Cl)cc2c1C 3.96%, Cc1cc(C)n2nc(C(=O)N(C)C(c3ccccc3)c3ccccc3)nc2n1 0.111%, CCOc1ccc(C(=O)NC2CCN(CC(=O)NCc3cccs3)CC2)cc1 1.48%, Cn1cc(CCC(=O)NCc2ccc3c(c2)OCO3)c2ccccc21 5.66%, COc1ccc(CCNCc2c(-c3ccccc3)n(C)c3ccccc23)cc1 5.27%, COc1ccc(-n2cnnc2SCC(=O)Nc2cccc([N+](=O)[O-])c2)cc1 -5.22%, Cc1ccc(C(=O)Nc2ncccc2C)cc1S(=O)(=O)N1CCOCC1 -1.78%, CC(C)c1ccc(NC(=S)NC2CC3C=CC2C3)cc1 (configuration not stated) -4.5%, COc1ccc(CNC(=O)c2nnn(CC(=O)Nc3cc(C)cc(C)c3)c2N)cc1 5.35%, CCn1ccnc1CNC(=O)CC1C(=O)NCCN1CCCc1ccccc1 (configuration not stated) 8.41%, Cc1csc(NC(=O)CSc2nc(=O)n(CCCN(C)C)c3c2CCC3)n1 -6.64%, CCN(c1ccccc1)S(=O)(=O)c1cc(C(=O)NCc2ccccn2)ccc1C 0.209%, Cc1occc1-c1nnc(SCC(=O)NC2CCCCC2)o1 -3.93%, O=C(COC(=O)COc1cccc(F)c1)NCC1CCCCC1 8.58%, C1CC1Cc1noc(CN2CCN(CC3CC3)CC2)n1 3.76%, O=C(CSc1ncn[nH]1)Nc1nc(-c2cccc([N+](=O)[O-])c2)cs1 7.62%, CC1(c2ccc3ccccc3c2)NC(=O)N(CC(N)=O)C1=O (configuration not stated) -6.17%, Cc1c(C)n2c(SCC(=O)NC3CCCC3)nnc2[nH]c1=O -8.74%, CCOc1ccc(C(CC(=O)O)NC(=O)C23CC4CC(CC(C4)C2)C3)cc1OC (configuration not stated) -4.83%, O=P(O)(CN1CCCCCC1)C1Cc2ccccc2C1 34.6%, CCNC(=O)N1CCN(S(=O)(=O)c2ccc3c(c2)OCCCO3)CC1 13%, CCC1SC2=NCCN2C1(O)c1ccc(Cl)cc1 (configuration not stated) 6.43%, CCOc1ccc(NC(=O)c2ccccc2NS(C)(=O)=O)cc1 5.45%, CN(CC(=O)Nc1cccc(F)c1)C(=O)C1CC(=O)N(CCc2ccccc2)C1 (configuration not stated) 8.3%, Cc1nc2nc(CSc3nc4ccccc4s3)cc(=O)n2[nH]1 -15%, CC(NC(=O)CNC(=O)Cc1cccc2ccccc12)c1ccc(S(N)(=O)=O)cc1 (configuration not stated) -28.1%, O=C(CN1C(=O)NC2(CCCCCC2)C1=O)Nc1ccc([N+](=O)[O-])cc1 0.839%, Cc1nc2ccccc2c(=O)n1NC(=O)c1ccc(Cl)c([N+](=O)[O-])c1 -24.1%, CN(C)c1ccc(S(=O)(=O)NCC(=O)NCC2CCCCC2)cc1[N+](=O)[O-] 6.75%, C[C@H](NC(=O)c1nc[nH]c1C(=O)NCC(=O)OC(C)(C)C)C(=O)OCc1ccccc1 -7.53%, CCCC1(C(=O)OC)NC(c2ccco2)C2C(=O)N(C)C(=O)C21 (configuration not stated) -3.19%, Cc1cc(C)c2c(-c3ccc(F)cc3)c(C#N)c(=O)n(C)c2n1 -4.99%, CCN(Cc1ccccc1)C(=O)Cc1ccc(OC)c(S(=O)(=O)N2CCOCC2)c1 0.0578%

Activity change, negative = inhibition, active:
O=C(CC(O)(C(F)(F)F)C(F)(F)F)Nc1ccc(Cl)c(Cl)c1 -74.6%, Cc1ccc(Nc2nc(N3CCOCC3)nc(N3CCOCC3)n2)cc1Cl -135%, O=C(Nc1ccc(C(=O)NCc2ccccc2Cl)cc1)C1=CSCCO1 -135%, CCOCCCNC(=O)C(NC(=O)c1ccc(=O)[nH]c1)c1ccc(Cl)cc1 (configuration not stated) -71.3%, Oc1c(Cl)cc(Cl)c(Cl)c1Cc1c(O)c(Cl)cc(Cl)c1Cl -103%, O=C(Nn1c(SCc2ccc([N+](=O)[O-])cc2)nc2ccccc2c1=O)c1ccc(F)cc1 -74.2%, Cc1cc(C(=O)NC2CCCc3c2cnn3-c2cccc(C)c2C)c(C)o1 (configuration not stated) -79.3%, Cc1cc(C#N)c(SCC(N)=O)nc1-c1ccc(F)cc1 -75.8%, Cc1sc2ncn(CC(=O)NCCCC(=O)NCc3ccc(F)cc3)c(=O)c2c1C -97.7%, O=C(NC(Nc1nc2ccc([N+](=O)[O-])cc2s1)(C(F)(F)F)C(F)(F)F)c1ccccc1 -78.9%, Cc1cc(C)c2oc(C(=O)Nc3ccc(S(=O)(=O)Nc4nccc(C)n4)cc3)cc(=O)c2c1 -137%, COc1ccc(S(=O)(=O)n2cnc3ccccc32)c(C)c1 -81.3%

Source: PubChem BioAssay AID504810 (National Center for Advancing Translational Sciences (NCATS), 2011)
